Experimental data published in ChEMBL document CHEMBL3988442, “University of Dundee, Small-Polar-MMV Screening Library” (2021).
For part of these data: Entries with a potency or affinity are not part of this list.

Key:
Set-up in all cases: scale not given: direction of the effect not stated beside the values
[1] = target: Protein translocase subunit SecA (Escherichia coli (strain K12)) (UniProt P10408); experiment: Assay to Identify E. coli SecA ATPase Inhibitors; format: functional; details: 30 µM
Chain of Protein translocase subunit SecA (Escherichia coli (strain K12)) (P10408 whole entry): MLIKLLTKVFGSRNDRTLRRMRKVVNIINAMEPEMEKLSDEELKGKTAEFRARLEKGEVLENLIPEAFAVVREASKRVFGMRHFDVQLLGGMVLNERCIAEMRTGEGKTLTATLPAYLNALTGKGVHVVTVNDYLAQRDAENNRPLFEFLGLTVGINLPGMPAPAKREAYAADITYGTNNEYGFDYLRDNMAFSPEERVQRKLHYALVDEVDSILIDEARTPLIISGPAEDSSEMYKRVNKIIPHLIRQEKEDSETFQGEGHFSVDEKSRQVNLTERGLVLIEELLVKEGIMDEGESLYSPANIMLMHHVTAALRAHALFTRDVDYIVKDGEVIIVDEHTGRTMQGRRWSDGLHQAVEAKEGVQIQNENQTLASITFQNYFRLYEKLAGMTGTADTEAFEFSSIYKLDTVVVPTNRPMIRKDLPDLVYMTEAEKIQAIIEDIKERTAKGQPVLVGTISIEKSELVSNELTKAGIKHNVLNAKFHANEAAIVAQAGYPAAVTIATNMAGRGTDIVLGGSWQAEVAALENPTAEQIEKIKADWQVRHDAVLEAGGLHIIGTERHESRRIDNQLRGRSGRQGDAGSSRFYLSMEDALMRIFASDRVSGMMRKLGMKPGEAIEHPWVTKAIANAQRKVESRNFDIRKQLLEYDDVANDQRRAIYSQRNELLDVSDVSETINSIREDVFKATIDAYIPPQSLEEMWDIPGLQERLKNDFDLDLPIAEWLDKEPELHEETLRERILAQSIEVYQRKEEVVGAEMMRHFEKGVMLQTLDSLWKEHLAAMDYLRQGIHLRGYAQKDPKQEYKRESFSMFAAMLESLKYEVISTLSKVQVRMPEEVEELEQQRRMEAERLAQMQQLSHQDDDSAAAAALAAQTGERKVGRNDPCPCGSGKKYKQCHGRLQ

[2] = target: T1, Ubiquitin-activating enzyme e1, putative (Leishmania donovani (strain BPK282A1)) (UniProt E9BSI1); experiment: Leishmania donovani Ubiquitin Activating Enzyme (LdE1); format: functional; details: 30 µM
T1 sequence (whole entry): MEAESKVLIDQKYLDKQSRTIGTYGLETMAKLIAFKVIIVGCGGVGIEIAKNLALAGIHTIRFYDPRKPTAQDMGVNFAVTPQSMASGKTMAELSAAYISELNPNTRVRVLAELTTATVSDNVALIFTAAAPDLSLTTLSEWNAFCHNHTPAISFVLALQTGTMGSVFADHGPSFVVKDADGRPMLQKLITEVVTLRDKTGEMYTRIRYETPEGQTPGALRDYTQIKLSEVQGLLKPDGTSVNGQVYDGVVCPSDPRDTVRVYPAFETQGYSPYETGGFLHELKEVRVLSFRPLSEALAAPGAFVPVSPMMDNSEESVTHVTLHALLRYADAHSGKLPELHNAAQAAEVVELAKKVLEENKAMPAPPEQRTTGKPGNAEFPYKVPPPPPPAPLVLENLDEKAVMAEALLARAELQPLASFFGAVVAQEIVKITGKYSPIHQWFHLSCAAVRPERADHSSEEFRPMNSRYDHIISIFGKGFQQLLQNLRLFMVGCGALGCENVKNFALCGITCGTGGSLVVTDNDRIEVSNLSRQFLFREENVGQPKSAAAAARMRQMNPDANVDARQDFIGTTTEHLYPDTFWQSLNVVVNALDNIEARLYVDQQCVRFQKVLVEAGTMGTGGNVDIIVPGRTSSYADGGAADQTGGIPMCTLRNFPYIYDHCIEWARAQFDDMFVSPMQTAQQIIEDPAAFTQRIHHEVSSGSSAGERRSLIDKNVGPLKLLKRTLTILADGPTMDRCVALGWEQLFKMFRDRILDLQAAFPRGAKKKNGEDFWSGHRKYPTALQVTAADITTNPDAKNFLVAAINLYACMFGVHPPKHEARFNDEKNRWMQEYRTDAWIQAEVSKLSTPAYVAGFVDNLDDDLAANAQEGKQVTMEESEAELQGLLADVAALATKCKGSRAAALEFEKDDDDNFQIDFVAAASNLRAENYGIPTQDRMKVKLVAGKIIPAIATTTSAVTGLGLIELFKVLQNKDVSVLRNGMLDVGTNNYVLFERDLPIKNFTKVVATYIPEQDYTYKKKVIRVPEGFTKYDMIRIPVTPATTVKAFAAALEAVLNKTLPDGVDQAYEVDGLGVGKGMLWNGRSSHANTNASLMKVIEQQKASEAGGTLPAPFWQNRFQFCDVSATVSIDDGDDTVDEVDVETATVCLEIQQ

[3] = target: AMP-activated protein kinase, AMPK (Homo sapiens) (UniProt P54646+O43741+P54619+Q9UGJ0+Q9Y478+Q13131+Q9UGI9); experiment: AMP-dependent Kinase enzyme assay. An in vitro enzyme assay that detects ADP turnover that is directly proportional to AMPK activity. This uses naive AMPK that is activated during the assay with MK-8722; format: functional; details: 30 µM
[4] = target: Sialic acid-binding Ig-like lectin 9 (Homo sapiens) (UniProt Q9Y336); experiment: Hs-Siglec9 ALPHAscreen SOP 20170721; details: 10 µM
Chain of Sialic acid-binding Ig-like lectin 9 (Homo sapiens) (Q9Y336 whole entry): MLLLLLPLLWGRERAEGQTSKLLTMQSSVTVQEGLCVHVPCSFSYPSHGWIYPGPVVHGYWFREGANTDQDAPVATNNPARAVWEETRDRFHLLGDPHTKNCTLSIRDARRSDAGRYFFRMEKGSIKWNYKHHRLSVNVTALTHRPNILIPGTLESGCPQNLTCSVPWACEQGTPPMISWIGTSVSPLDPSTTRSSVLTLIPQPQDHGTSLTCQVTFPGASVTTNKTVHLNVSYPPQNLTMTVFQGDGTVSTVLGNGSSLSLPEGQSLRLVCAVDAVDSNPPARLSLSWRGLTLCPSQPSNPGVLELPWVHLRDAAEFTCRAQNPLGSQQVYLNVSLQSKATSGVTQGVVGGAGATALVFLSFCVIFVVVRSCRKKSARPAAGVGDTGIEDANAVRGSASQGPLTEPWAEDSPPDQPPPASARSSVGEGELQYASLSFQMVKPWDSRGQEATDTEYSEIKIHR

Trypanosoma cruzi = experiment: Trypanosoma cruzi phosphomannomutase and mannose-1-phosphate guanylyltransferase assay; format: functional; details: 10 µM
[5] = target: T2, Arginase-2, mitochondrial (Homo sapiens) (UniProt P78540); experiment: in vitro enzyme assay to detect the production of urea directly proportional to the activity of Arginase II; format: functional; details: 33.3 µM; also: in the data most compounds retested in dose-response had high values
T2 sequence (whole entry): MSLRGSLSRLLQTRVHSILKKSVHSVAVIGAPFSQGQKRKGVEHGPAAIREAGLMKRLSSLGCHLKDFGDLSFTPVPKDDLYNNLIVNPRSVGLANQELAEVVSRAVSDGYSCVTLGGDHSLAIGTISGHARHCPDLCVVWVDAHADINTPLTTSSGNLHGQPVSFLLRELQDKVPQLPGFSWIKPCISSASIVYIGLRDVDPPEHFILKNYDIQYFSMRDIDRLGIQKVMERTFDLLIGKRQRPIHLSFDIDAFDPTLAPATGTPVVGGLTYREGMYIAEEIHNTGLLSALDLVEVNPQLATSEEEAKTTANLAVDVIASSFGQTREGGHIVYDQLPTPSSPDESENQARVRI

[6] = target: T3, Proteasome subunit beta (Trypanosoma cruzi) (UniProt O96673); experiment: Trypanosoma cruzi proteasome chymotrypsin-like activity (TcProtChymo) assay.; also: in the data most compounds retested in dose-response had high values; format: functional; details: 9.37 µM
T3 sequence (whole entry): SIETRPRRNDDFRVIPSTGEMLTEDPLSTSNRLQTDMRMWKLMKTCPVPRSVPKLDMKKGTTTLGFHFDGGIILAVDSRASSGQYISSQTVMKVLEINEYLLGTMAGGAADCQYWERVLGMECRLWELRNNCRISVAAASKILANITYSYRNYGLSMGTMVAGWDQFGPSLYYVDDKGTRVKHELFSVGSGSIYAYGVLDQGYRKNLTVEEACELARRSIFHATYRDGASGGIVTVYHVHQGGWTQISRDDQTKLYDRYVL

Homo sapiens = species on record: Homo sapiens; experiment: To identify inhibition of the IFN signalling (Jak-Stat) pathway via expression of an eGFP reporter gene under the control of an IFN-stimulated response element (ISRE) containing MxA promoter.; format: functional; details: 30 µM
[7] = target: T4, Tyrosyl-tRNA synthetase, putative (Trypanosoma cruzi (strain CL Brener)) (UniProt Q4DSP6); experiment: Trypanosoma cruzi tyrosyl tRNA synthetase (TcYRS) _High Tyrosine SOP; format: functional; details: 30 µM; also: in the data most compounds retested in dose-response had high values
T4 sequence (whole entry): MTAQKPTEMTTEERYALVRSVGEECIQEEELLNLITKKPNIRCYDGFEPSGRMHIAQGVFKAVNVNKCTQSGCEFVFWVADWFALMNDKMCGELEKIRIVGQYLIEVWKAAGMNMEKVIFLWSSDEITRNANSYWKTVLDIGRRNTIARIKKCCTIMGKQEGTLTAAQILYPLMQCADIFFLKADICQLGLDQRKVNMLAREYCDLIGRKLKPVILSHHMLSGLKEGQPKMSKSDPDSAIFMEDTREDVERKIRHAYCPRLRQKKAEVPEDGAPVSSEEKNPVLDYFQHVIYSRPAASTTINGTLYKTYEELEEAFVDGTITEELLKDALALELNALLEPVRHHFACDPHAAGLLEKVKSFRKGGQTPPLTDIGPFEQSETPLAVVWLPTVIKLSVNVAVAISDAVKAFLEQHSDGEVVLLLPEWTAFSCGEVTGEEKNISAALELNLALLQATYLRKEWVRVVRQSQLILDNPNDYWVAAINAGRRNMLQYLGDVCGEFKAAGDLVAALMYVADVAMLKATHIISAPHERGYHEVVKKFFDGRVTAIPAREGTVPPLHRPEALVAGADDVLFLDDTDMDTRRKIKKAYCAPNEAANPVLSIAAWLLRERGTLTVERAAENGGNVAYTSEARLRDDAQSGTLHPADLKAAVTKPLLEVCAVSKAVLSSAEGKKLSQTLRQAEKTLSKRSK

[8] = target: T4, Tyrosyl-tRNA synthetase, putative (Trypanosoma cruzi (strain CL Brener)); experiment: Trypanosoma cruzi tyrosyl tRNA synthetase (TcYRS) SOP; format: functional; details: 30 µM
[9] = target: Chromo domain-containing protein 1 (Saccharomyces cerevisiae (strain ATCC 204508 / S288c) (Baker's yeast)) (UniProt P32657); experiment: ScCHD-1 Enzyme Inhibition Assay; format: functional; details: 30 µM; also: in the data most compounds retested in dose-response had high values
Chain of Chromo domain-containing protein 1 (Saccharomyces cerevisiae (strain ATCC 204508 / S288c) (Baker's yeast)) (P32657 whole entry, the tested form may be a part): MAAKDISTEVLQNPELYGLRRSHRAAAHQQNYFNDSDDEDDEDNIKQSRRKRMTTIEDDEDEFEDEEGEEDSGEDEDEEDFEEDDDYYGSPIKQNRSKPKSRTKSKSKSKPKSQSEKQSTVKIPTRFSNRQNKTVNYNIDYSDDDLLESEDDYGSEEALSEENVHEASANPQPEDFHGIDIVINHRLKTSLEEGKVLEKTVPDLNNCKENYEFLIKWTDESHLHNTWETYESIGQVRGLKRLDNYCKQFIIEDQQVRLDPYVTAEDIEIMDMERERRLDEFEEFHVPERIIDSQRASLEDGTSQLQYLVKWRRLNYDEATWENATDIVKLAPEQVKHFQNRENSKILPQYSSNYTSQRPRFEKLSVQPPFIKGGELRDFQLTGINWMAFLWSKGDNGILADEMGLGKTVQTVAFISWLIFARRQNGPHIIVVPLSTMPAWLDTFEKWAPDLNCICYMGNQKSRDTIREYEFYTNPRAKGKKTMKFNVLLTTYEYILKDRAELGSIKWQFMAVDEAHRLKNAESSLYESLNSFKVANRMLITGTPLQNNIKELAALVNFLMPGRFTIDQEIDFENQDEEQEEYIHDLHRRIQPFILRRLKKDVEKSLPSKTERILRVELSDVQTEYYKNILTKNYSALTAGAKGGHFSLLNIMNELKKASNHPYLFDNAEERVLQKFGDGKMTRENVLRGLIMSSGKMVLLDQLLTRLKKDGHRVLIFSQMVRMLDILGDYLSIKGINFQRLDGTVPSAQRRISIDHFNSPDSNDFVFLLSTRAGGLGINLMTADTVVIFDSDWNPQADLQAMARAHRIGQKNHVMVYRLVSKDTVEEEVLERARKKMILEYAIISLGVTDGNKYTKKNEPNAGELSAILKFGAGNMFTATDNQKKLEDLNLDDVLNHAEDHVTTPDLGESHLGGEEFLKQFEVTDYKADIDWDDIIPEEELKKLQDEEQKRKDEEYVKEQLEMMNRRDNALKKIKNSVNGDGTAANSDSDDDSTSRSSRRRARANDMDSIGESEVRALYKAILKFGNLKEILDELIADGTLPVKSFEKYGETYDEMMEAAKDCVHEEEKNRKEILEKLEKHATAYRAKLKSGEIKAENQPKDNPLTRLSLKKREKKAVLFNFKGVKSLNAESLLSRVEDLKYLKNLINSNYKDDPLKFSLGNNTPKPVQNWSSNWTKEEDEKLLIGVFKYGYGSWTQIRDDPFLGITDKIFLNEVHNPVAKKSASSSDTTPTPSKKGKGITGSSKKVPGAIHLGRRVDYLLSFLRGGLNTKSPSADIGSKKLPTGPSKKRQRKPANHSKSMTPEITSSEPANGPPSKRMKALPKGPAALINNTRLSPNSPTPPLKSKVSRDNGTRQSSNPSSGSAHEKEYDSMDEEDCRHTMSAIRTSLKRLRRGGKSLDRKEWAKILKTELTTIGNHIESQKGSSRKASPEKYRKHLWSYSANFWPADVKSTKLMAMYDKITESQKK

| SMILES | Percent Effect [1] | Percent Effect [2] | Percent Effect [3] | Percent Effect [4] | Percent Effect (Trypanosoma cruzi) | Percent Effect [5] | Percent Effect [6] | Percent Effect (Homo sapiens) | Percent Effect [7] | Percent Effect [8] | Percent Effect [9] |
| --- | --- | --- | --- | --- | --- | --- | --- | --- | --- | --- | --- |
| Cc1cnc(C)c(N2CCN(Cc3ccc(-c4cc[nH]n4)o3)CC2)n1 | -0.779% | 10.7% | -20.1% | 21.3% | 5.94% | 7.29% | 22.7% | 32% | 7.1% | 16.1% | -4.34% |
| Cc1ccccc1C(=O)N1CCC(n2nnc3cc(F)ccc32)CC1 | -4.02% | 5.33% | 12% | 0.882% | -3.35% | 1.17% | 5.02% | 7.34% | 4.25% | 11.5% | -5% |
| Cc1cc(CN2CCN(c3nn4cc(C)nc4s3)CC2)on1 | -0.836% | 16.5% | 4.65% | 3% | -0.923% | 0.215% | 20.4% | 6.94% | 7.29% | 15.2% | -20.7% |
| COc1cc(C(=O)NS(=O)(=O)c2cccc(C#N)c2)cc(Cl)c1OC | -2.08% | -5.41% | 2.84% | 4.53% | 3.44% | 3.51% | 1.79% | -7.05% | -6.93% | -1.22% | 6.51% |
| Cc1cc(CN2CCCC2c2c(C)nn(C)c2Cl)no1 (stereo unspecified) | -2.25% | 21.1% | -2.49% | -2.11% | 3.46% | 3.24% | 13.4% | 3.96% | 10.3% | 28.4% | -10.3% |
| O=C(NCc1ccoc1)Nc1ccc(CN2CCOC2=O)cc1 | -4.58% | 1.39% | 6.74% | -4.22% | -6.12% | 0% | 15.1% | 24.8% | 0% | -5.13% | -2.04% |
| CCN(CC(=O)NC)C(=O)Cc1nc(-c2ccco2)oc1C | -8.15% | 5.33% | -6.53% | 3.51% | 0.876% | 5.73% | 16.9% | 10.7% | 8.2% | 13.6% | -5.99% |
| COC[C@H]1CCC[C@]12CN(CCc1ccccc1)CCO2 | 0.0327% | 12% | 1.6% | 2.89% | -5.5% | -8.28% | 19.8% | 4.65% | 1.06% | 2.56% | -6.74% |
| COc1cccc(S(=O)(=O)N2CCn3cnc(COCC4CC4)c3C2)c1 | -2.27% | 2.67% | 2.22% | 0.793% | 0.386% | -33.1% | 3.93% | 7.62% | 3.12% | 5% | -4.77% |
| CC(C)(C)c1noc(CN2CCCN(Cc3cccs3)CC2)n1 | -4.7% | 10.4% | 2.92% | -6.09% | -3.75% | 0.356% | 1.69% | 30% | 6.8% | 12.2% | -5.35% |
| CCOC(=O)N1CCN(c2nc(NCCCO)c3ccccc3n2)CC1 | -3.88% | -1.33% | 5.25% | 7.39% | 5.5% | -0.88% | 0.739% | 15.2% | 2.12% | 5.13% | -3.87% |
| CC(CN1CCOCC1)NC(=O)NCc1ccc(Cl)s1 (stereo unspecified) | 0.411% | 10.5% | 7.25% | 0.82% | -2.63% | -2.37% | 15.8% | 5.71% | 8.51% | 20.8% | -3.24% |
| O=C(O)c1csc(S(=O)(=O)N2CCCc3ccc(F)cc32)c1 | -6.97% | -2.67% | -4.41% | 4.48% | 0.682% | 0% | 6.1% | 8.48% | -13.7% | -13.6% | -5.31% |
| CCc1nnc2n1CCN(C(=O)c1cc3cc(F)ccc3[nH]1)C2 | -3.51% | 0% | 21% | 11.1% | 4.68% | -1.78% | 2.37% | -24.4% | 7.77% | 24.4% | -11.3% |
| CC(C)NC(=O)[C@H]1C[C@@H]2[C@@H](C1)OCCN2Cc1cnn(C)c1 | -3.53% | 0% | 4.75% | 2.29% | -5.6% | -50% | 4.44% | -6.54% | 3.12% | 10% | -4.52% |
| CN(C)C(=O)c1nc2c(s1)CCN(C(=O)c1ccc(Cl)cc1)CC2 | -2.69% | 18.7% | -9.31% | -1.54% | 2.7% | -29.6% | 10.4% | -8.27% | 9.38% | 30% | -12.2% |
| Cc1ccc(CN2CCc3ncnc(-c4ccc(F)cc4)c3CC2)o1 | -0.438% | 5.33% | 3.65% | 4.4% | -1.93% | -50.4% | 12.5% | -0.337% | 1.04% | 12.5% | -9.77% |
| CCc1csc(C2CCCN(C(=O)c3cnn(CC)c3)C2)n1 (stereo unspecified) | -1.78% | -2.63% | 68.6% | -1.18% | -1.46% | 3.55% | 6.04% | 6.86% | 3.19% | -2.6% | -7.82% |
| COc1ncccc1C(=O)N1CCC(CNC(C)=O)CC1 | -4.18% | 5.33% | -0.618% | 3.6% | -2.43% | 1.56% | 6.28% | -6.88% | 4.92% | 13.6% | -5.96% |
| CCc1cnc2c(c1NCc1ccncc1)c(=O)n(C)c(=O)n2C | 0.985% | 8.22% | -0.992% | -0.488% | -4.5% | 5% | 13.1% | 14.7% | 6.45% | 10% | -4.37% |
| Cn1cc(CN2CCCC3(CCN(Cc4cccnc4)C3=O)C2)cn1 (stereo unspecified) | -0.768% | 21.6% | -0.596% | -4.91% | 3.81% | 7.33% | 14% | -9.12% | 1.08% | 12.8% | 1.58% |
